# CCT chaperon mod = High-Throughput Screening for Modulators of Cytosolic Chaperonin Activity. activity change, % (no concentration beside the values), hits read low. AID 651819, 2012. hit rate 0.3% among 360,000. purified chaperonin ATPase assay, HTRF ADP detection, 30 min; in the data active = activity change below about -30%; note: % is set by controls: 0 for no effect and ±100 for the full control effect
#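 We incubate TRiC, 40 or 20 nM final, with library compounds at 76 uM and 10 uM ATP for 30 min at 37 °C. ADP formed is detected with Transcreener HTRF reagents after 30 min at room temperature.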
# AT treatment = qHTS Assay for Identifying a Potential Treatment of Ataxia-Telangiectasia. F2112 A-T fibroblasts, KAP-1 phosphorylation AlphaLISA; neocarzinostatin DNA damage 30 min before lysis. Potency, µM (titrated, usually from 57.5 µM), for the others: top-dose activation, most hits filed as activators. hit rate 0.19% among 320,000; note: potency is the fitted concentration of half-maximal effect; % of control where 0% means no effect; nearly all actives have a fitted effect of over 45% in size
#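 hTERT-immortalized A-T patient fibroblasts (F2112), 500 cells/well in OPTI-MEM, 1% FBS, got compounds for 60 min, then NCS for 30 min at 37C. Lysates were then assayed for phospho-KAP-1 by AlphaLISA (anti-pKAP1 donor, anti-KAP1 acceptor beads), 6 hr at 25C.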
# TCR activator = Activators of T cell receptors: qHTS campaign; primary human leukocytes, anti-CD3, IL-2 HTRF, 48 h; Potency, µM (top dose mostly 9.22 µM), inactives show at the top dose activation of IL-2 secretion, actives largely listed as activators; 330,000 tested, under 10 active; note: % of control where 0% means no effect
#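 Activity was scored as IL-2 release from primary human leukocytes given only a TCR signal (a-CD3 beads) plus compound for 48 hr. Detection used a two-antibody HTRF format read at 665nm.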
# Nrf2 ARE act = qHTS of Nrf2 Activators | AREc32 ARE-luciferase reporter (MCF7-derived line), luminescence, 24 h | AID 624171, 2012 | hit rate 0.31% among 410,000 | Potency, µM (titrated, usually from 46.1 µM), without a hit: at the top dose activation, actives largely listed as activators; note: potency is the fitted concentration of half-maximal effect; % of control where 0% means no effect; nearly all actives have a fitted effect of over 65% in size
#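 Each well held 1000 AREc32 cells, which were incubated with compound for 24 hr at 37 deg C after overnight attachment, and ARE reporter activity was quantified by firefly luciferase luminescence.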
# A549 tox = Nrf2 qHTS screen for inhibitors: counterscreen for cytotoxicity; AID 504648, 2011; hit rate 0.16% among 390,000; A549 ARE-Fluc cells, CellTiter-Fluor viability, 18-24 h; Potency, µM (top dose mostly 46 µM), for inactives: at the top dose activity change, negative = cytotoxicity, most hits filed as inhibitors; note: potency is the fitted concentration of half-maximal effect; % is set by controls: 0 for no effect and ±100 for the full control effect
#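 A549 ARE_Fluc cells in 5% FBS OPTI-MEM were exposed to compounds in concentration-response for 18-24 h at 37 deg C. Viability was read by CellTiter-Fluor fluorescence (Ex 405/Em 525) after 30 min, before the luciferase read.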
# Nrf2 block = Nrf2 qHTS screen for inhibitors | A549 ARE-Fluc reporter, luciferase luminescence, 18-24 h | Potency, µM (doses to about 46 µM), for inactives: top-dose activity change, negative = inhibition, hits mostly inhibitors | hit rate 2.1% among 360,000; note: potency is the fitted concentration of half-maximal effect; % is set by controls: 0 for no effect and ±100 for the full control effect; nearly all actives have a fitted effect of over 60% in size
#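 A549 ARE_Fluc cells (5000/well, 5% FBS OPTI-MEM) pre-incubated 2 h, then treated with compounds 18-24 h at 37C/5% CO2 in concentration-response. CellTiter-Fluor viability read first; BugLite luciferase luminescence after 15 min at room temperature gives Nrf2 activity.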
# * = called active by the depositor; ? = inconclusive; . = no result given; [ ] = remark or other dose. A selection: hits, their analogues and other compounds. The true share with any hit is near 2.6%. Unless noted, calls come from the whole dose curve; as a rule, active = well fitted curve in the direction sought with a large enough effect; inconclusive = small, poorly fitted or top-dose-only effect, or another doubt; inactive = no such curve, though single readings can be large; an effect the other way counts as inactive or inconclusive.
SMILES,CCT chaperon mod,AT treatment,TCR activator,Nrf2 ARE act,A549 tox,Nrf2 block
COc1ccc(C(=O)CSc2nc3ncccc3[nH]2)cc1OC,-5,0.79µM*,1%,4%,3%,-13%
Cc1ccc(CNC(=O)C(=O)NCC2OCCN2S(=O)(=O)c2ccc(Br)cc2)cc1 (stereo not given),-2,24%,7%,5%,-4%,16µM*
CCOC(=O)c1c(C)[nH]c(C)c1S(=O)(=O)N1CCC(C(=O)Nc2ccccc2CC)CC1,.,.,.,1%,-6%,-1%
CCCCN(C(=O)C1CCC(CNS(=O)(=O)c2cccc3nsnc23)CC1)c1ccccc1 (stereo not given),.,.,.,-1%,-8%,26µM*
Cc1csc(NC(=O)c2ccccc2)n1,1,-9%,-1%,6%,10%,?
O=C(Nc1cccnc1)c1ccc(-c2ccccc2)cc1,0,23%,6%,5%,-2%,3%
O=C1CCC2=C1C1(CCCC1)N=C(Nc1nc3ccccc3o1)N2,.,.,.,.,-4%,?
CCCCOC(=O)CSC1=C(C#N)C(c2ccccc2OCC)C(C#N)C(=O)N1 (stereo not given),0,-11%,-4%,0%,?,10µM*
O=S(=O)(Nc1ccc(Cc2ccncc2)cc1)c1ccc(Br)cc1,-2,-1%,-2%,3%,-13%,?
CS(=O)(=O)N(Cc1ccc(Cl)cc1)c1ccc(C(=O)Nc2cccnc2)cc1,2,-10%,2%,0%,-19%,16µM*
CS(=O)(=O)c1cc([N+](=O)[O-])c(Sc2nc3ccccc3[nH]2)c([N+](=O)[O-])c1,-3,-3%,-3%,?,23µM*,.
O=C(c1ccc2c(c1)OCO2)c1cn(Cc2ccc(F)cc2)c2ccccc2c1=O,.,.,.,0%,-13%,-19%
N#CCSc1nccc(-c2cc(Cl)sc2Cl)n1,-2,.,2%,7.9µM*,1%,-17%
NC(=O)CC(NC(=O)c1ccc(Br)cc1)c1ccc(N2CCC(Cc3ccccc3)CC2)c([N+](=O)[O-])c1 (stereo not given),3,-4%,2%,-1%,-14%,?
Cc1ccc(-n2c(Cc3cccs3)nnc2SCC(=O)Nc2ccc(F)c(F)c2)cc1,0,5%,0%,3%,-14%,23µM*
Cc1ccc2c(CC(=O)N(Cc3ccc(N(C)C)cc3)Cc3ccco3)coc2c1C,.,.,.,4%,-5%,23µM*
COc1ccc(C(=O)Nc2ccc3nc(N4CCOCC4)sc3c2)cc1OC,1,5%,0%,0%,0%,-10%
Cc1ccc(Cn2ncc3c4sc(C)cc4n(C)c3c2=O)cc1,.,.,.,.,-5%,5%
Cc1ccc(NC(=O)CSCC(=O)Nc2cccc(S(=O)(=O)N3CCCCCC3)c2)cc1,-3,17%,-11%,4%,-27%,13µM*
CS(=O)(=O)c1ccccc1-c1csc(N2CCC(C(N)=O)CC2)n1,.,-1%,-7%,0%,-8%,?
O=C(c1cc(-c2ccco2)on1)N1CCc2ccccc2C1,-1,.,8%,14µM*,3%,?
Cc1cccc(S(=O)(=O)N(C)C[C@H]2OCc3cn(nn3)CCCC(=O)N([C@@H](C)CO)C[C@@H]2C)c1,-1,.,.,-1%,.,.
NC(N)=NC(N)=NCCc1ccccc1,-1,-17%,-1%,2%,-6%,13µM*
NS(=O)(=O)c1ccc(O)c(NC(=O)c2ccc([N+](=O)[O-])o2)c1,-3,-6%,3%,10µM*,-11%,1%
CN(C(=O)Cc1c[nH]c2ccccc12)C(C(=O)Nc1ccc2c(c1)OCO2)c1ccccc1 (stereo not given),-1,-2%,0%[46.1 µM],4%,?,23µM*
SMILES,CCT chaperon mod,AT treatment,TCR activator,Nrf2 ARE act,A549 tox,Nrf2 block
CCn1nc([N+](=O)[O-])c(C(C#N)c2nc3cc(C(F)(F)F)ccc3s2)c(Cl)c1=O (stereo not given),-1,2%,-3%,-3%,?,8.2µM*
CSc1cccc(NC(=O)C2CCCN(c3ncnc4c3nc3n4CCCCC3)C2)c1 (stereo not given),-1,2%,0%,0%,-20%,18µM*
CN(CC(=O)Nc1ccc(F)c(F)c1F)C(=O)c1ccc(-n2cncn2)cc1,0,1%,-5%,0%,-5%,10%
COc1ccc(-c2csc(NC(=O)CS(=O)(=O)c3ccccc3)n2)cc1OC,-31*,.,.,0%,.,.
CC(C)CCNC(=O)c1cccc(S(=O)(=O)N2CCc3ccccc32)c1,-2,1%,4%,0%,2%,-1%
CCOC(=O)C1CCN(C(=O)c2cc3ccc(OC)cc3[nH]2)CC1,3,-3%,6%,0%,0%,25%
CC(=O)Nc1cccc(NC(=O)c2cccc(Cl)c2)c1,2,.,.,5%,.,.
CCOC(=O)c1nnn(CC(=O)N2N=C(c3ccccc3)CC2c2ccccc2)c1C(=O)OCC (stereo not given),1,.,-5%[46.1 µM],1%,6%,15%
O=C(COC(=O)/C=C/c1ccc(OC(F)F)cc1)NC1CCCC1,-117*,-6%,-3%,1%,11%,-4%
O=C(CN(c1cccc(Cl)c1)S(=O)(=O)c1ccc(Cl)cc1)NCc1ccccn1,0,12%,-2%,2%,?,21µM*
O=C(N/N=C\c1ccc2c(c1)OCO2)c1ccco1,0,4%,-8%[46.1 µM],0%,-3%,?
Cc1ccc(S(=O)(=O)N2CCCCC2)cc1NC(=O)c1cc(F)c(F)c(F)c1F,0,-9%,6%[46.1 µM],12%,2%,-2%
COc1ccc2c(c1)C=C(CN1CCC(CO)(CCc3ccccc3)CC1)CO2,-3,0%[11.5 µM],0%,7%,-6%,22%
CC(=O)Nc1ccc2nc(-c3cccn3C)[nH]c2c1,-6,-3%,-5%,7%,0%,?
CCOc1ccc(S(=O)(=O)NCC(c2cccs2)S(=O)(=O)c2ccc(C)cc2)cc1 (stereo not given),.,.,.,12%,0%,.
Cc1cc(C)cc(-n2ccn(Cc3ccc(F)cc3)c(=O)c2=O)c1,.,.,.,1%,0%,23µM*
CN=Cc1nc(-c2ccccc2)oc1O,-1,-3%,-1%[46.1 µM],0%,?,?
CC(C)(C)C(=O)NCCCc1nc2ccccc2n1CCCOc1ccc(Cl)cc1,1,15%,-4%,2%,?,23µM*

# Screens: PubChem, National Center for Advancing Translational Sciences (NCATS)
